tim10-1 inh: tim10-1 yeast growth inhibition; S. cerevisiae tim10-1 ts strain growth, BacTiter-Glo, 24 h; inhibition, % at 20 µM; 330,000 compounds, 2.2% hits; AID 463190;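 active means inhibition of at least 40%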;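 further: mutant grown at 25 °C; 0% = DMSO wells with yeast and 100% = wells holding no yeast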
NALP3 yeast inh: blocks the NALP3 inflammasome reconstituted in yeast; inhibition, % at 10 µM; 330,000 compounds, 0.39% hits; Yeast reconstituted NLRP3/ASC/caspase-1, beta-gal luminescence, 24 h;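 active means inhibition of 50% or more; inactive means inhibition below 50%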;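 further: plate controls were induced DMSO wells for no effect and uninduced yeast grown without galactose for full effect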
NALP1 inh: NALP1 inhibition; inhibition, % at 10 µM; AID 2071; S. cerevisiae NALP1/ASC/caspase-1 growth, X-gal OD620, 72 h; 280,000 compounds, 0.61% hits; in the data active means inhibition mostly above about 24%, no sharp cut-off; inactive means mostly below about 32%
tim23-1 inh: tim23-1 yeast growth inhibition. S. cerevisiae tim23-1 growth, BacTiter-Glo luminescence, 24 h. inhibition, % at 20 µM. 330,000 compounds, 1.3% hits;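 active means growth inhibition of the mutant yeast at or above 50%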;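 further: temperature-sensitive mutant grown at 25 °C; plate controls were DMSO-treated mutant yeast for no effect and medium wells lacking yeast for full effect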
V-ATPase pHluor: alters yeast V-ATPase proton transport; S. cerevisiae, pHLuorin cytosolic pH fluorescence; response, % at 10 µM; 350,000 compounds, 0.37% hits; AID 504577; in the data active means response mostly above about 7.3%, no sharp cut-off; inactive means mostly below about 5.4%; further: actives read high
TIM10 inh: growth inhibitors of TIM10 yeast strain; S. cerevisiae TIM10 strain growth, BacTiter-Glo luminescence, 24 h; inhibition, % at 10 µM; 330,000 compounds, 1.4% hits;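 active means inhibition of 40% or more at the single tested concentration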;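 further: wild-type TIM10 isogenic control strain grown at permissive 25 °C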
tim10-1 confirm: confirmation of tim10-1 mutant yeast growth inhibitors. shares compounds with tim10-1 inh. 7,400 compounds, 56% hits. S. cerevisiae tim10-1 ts strain growth, BacTiter-Glo, 24 h. inhibition, % at 20 µM;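 active means inhibition of yeast growth at or above a set limit in either of two repeat tests at 20 µM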;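 further: tim10-1 mutant grown at permissive 25 °C to find synthetic lethal compounds; 0% = DMSO yeast wells and 100% = medium wells without yeast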
* marks the source's active call; other numbers are inactive results; . = no result given; ! = not confirmed by another sample. Shown are actives, neighbours in structure and some others; about 4.2% of the full set was active somewhere.

SMILES	tim10-1 inh	NALP3 yeast inh	NALP1 inh	tim23-1 inh	V-ATPase pHluor	TIM10 inh	tim10-1 confirm
CCC(=O)c1ccc(OCC(=O)Nc2nc(-c3cccnc3)cs2)cc1	-11.7	11.6	.	-12.0	-7.0	-24.4	.
O=C(NCCS(=O)(=O)c1ccc(Cl)cc1)c1ccc(F)cc1	11.4	9.3	-12.8	4.3	-1.7	-12.8	.
N/C(=N\OC(=O)C12CC3CC(CC(C3)C1)C2)c1ccncc1	45.4*	3.7	-0.2	35.9	3.0	28.4	30.2
Cc1cccc2c(=O)c(-c3ccc4c(c3)OCO4)c(NC(=O)c3ccco3)oc12	42.2*	3.8	13.2	46.7	-2.3	27.5	7.7
Cc1ccsc1C(=O)N/N=C/c1ccc2c(c1)OCO2	-7.7	10.1	17.7	34.3	-10.4	21.2	.
CN(C)CC/C=C1/c2ccccc2Sc2ccc(Cl)cc21	40.5*!	46.1	-0.3	-19.0	-1.0	20.2	26.9
O=C(CCC(=O)NNC(=S)Nc1ccccc1)NCc1ccccc1	5.6	9.2	.	-2.2	-1.3	5.2	.
CC(=O)Cc1nsc(NC(=O)c2oc(-c3ccccc3Cl)cc2C)n1	16.4	5.2	8.4	32.9	4.1	11.2	.
CCC(C(=O)N1CCN(c2ccccc2OC)CC1)c1ccccc1 (stereo unspecified)	42.3*	2.3	28.7	25.7	0.9	1.7	12.8
COc1ccc(C(C)=O)c(Oc2nc(CN3CCOCC3)nc3scc(-c4cccs4)c23)c1	40.1*	7.7	8.8	20.3	-2.0	9.7	13.6
O=S(=O)(Nc1ccc(-n2cnnn2)cc1)c1cccc(F)c1	-3.7	5.6	.	8.4	1.9	-1.3	.
COCCn1c(=S)[nH]c2cc(C(=O)N3CC(C)CC(C)C3)ccc2c1=O (stereo unspecified)	41.1*	4.3	-3.6	-7.8	-2.3	-33.4	-61.9
O=[N+]([O-])c1ccccc1/C=C/c1ccc2ccccc2n1	-3.5	29.1	18.4	22.1	-1.0	2.4	.
Cc1sc2ncnc(N/N=C/c3cccc(O)c3)c2c1C	-10.2	15.2	23.8	-24.4	-3.6	12.7	.
CC(=O)c1ccc(NC(=S)Nc2cccc3ccccc23)cc1	40.7*	17.2	10.7	22.9	-1.4	28.9	22.0
O=C(Cc1ccc(S(=O)(=O)N2CCOCC2)s1)Nc1cc(Cl)ccc1Cl	44.3*	-2.4	.	34.3	-0.3	22.8	35.6*
O=C1C2C3C=CC(C3)C2C(=O)N1CCN1CCN(S(=O)(=O)/C=C/c2ccccc2)CC1 (stereo unspecified)	41.9*	15.0	9.0	19.8	1.8	16.2	23.2
CN(C)Cc1c(C(=O)N/N=C/C=C/c2ccccc2)nnn1-c1nonc1N	15.2	10.1	-29.5	1.6	-0.9	-20.6	.
COc1cc(/C=C2\SC(=S)N(NC(=O)c3ccc(O)cc3)C2=O)ccc1O	38.4	6.6	-1.3	16.8	8.3	9.4	.
CCOC(=O)C1=C(C)OC(N)=C(C#N)C1c1c(C)nn(-c2ccccc2)c1Cl (stereo unspecified)	52.6*	-1.5	37.2	46.5	2.3	24.4	34.5*
COc1ccccc1-c1cc(-c2cc(Cl)ccc2O)n[nH]1	20.5	-12.3	25.6	17.0	0.1	11.3	.
O=C(CN1CCN(C(=O)C2CC2)CC1)Nc1cc(C(F)(F)F)cc(C(F)(F)F)c1	8.8	10.3	.	5.6	3.1	4.6	.
Nc1c(N(CCO)C(=O)c2ccccc2OCc2ccccc2Cl)c(=O)[nH]c(=O)n1Cc1ccccc1	.	.	.	.	-3.0	.	.
CN(CC(=O)O/N=C(\N)c1ccc(Br)cc1)S(=O)(=O)c1ccccc1	49.6*	27.7	15.5	9.5	3.0	-3.8	43.0*
Cc1ccc(/C=C2\CCC3=C2OC(N)=C(C#N)C3c2ccc(C)cc2)cc1 (stereo unspecified)	46.5*	3.3	3.9	37.6	-4.9	20.3	34.3*
CC(C)(Oc1ccc(Cl)cc1)C(=O)O/N=C(\N)c1ccncc1	47.2*	31.0	5.0	3.3	-1.2	5.1	2.6

Screening data (PubChem BioAssay)
